log2 fold change data for 33 targets are collected here from the supplement of paper PMC10849652.

About 8,800 targets were measured; listed, in parts, are those with a hit and a random draw of the rest. About 0.5% of all pairs of compound and target were hits. Values without a mark were called inactive.

Chain of UniProt Q9Y2H6 (Q9Y2H6 whole entry, looked up): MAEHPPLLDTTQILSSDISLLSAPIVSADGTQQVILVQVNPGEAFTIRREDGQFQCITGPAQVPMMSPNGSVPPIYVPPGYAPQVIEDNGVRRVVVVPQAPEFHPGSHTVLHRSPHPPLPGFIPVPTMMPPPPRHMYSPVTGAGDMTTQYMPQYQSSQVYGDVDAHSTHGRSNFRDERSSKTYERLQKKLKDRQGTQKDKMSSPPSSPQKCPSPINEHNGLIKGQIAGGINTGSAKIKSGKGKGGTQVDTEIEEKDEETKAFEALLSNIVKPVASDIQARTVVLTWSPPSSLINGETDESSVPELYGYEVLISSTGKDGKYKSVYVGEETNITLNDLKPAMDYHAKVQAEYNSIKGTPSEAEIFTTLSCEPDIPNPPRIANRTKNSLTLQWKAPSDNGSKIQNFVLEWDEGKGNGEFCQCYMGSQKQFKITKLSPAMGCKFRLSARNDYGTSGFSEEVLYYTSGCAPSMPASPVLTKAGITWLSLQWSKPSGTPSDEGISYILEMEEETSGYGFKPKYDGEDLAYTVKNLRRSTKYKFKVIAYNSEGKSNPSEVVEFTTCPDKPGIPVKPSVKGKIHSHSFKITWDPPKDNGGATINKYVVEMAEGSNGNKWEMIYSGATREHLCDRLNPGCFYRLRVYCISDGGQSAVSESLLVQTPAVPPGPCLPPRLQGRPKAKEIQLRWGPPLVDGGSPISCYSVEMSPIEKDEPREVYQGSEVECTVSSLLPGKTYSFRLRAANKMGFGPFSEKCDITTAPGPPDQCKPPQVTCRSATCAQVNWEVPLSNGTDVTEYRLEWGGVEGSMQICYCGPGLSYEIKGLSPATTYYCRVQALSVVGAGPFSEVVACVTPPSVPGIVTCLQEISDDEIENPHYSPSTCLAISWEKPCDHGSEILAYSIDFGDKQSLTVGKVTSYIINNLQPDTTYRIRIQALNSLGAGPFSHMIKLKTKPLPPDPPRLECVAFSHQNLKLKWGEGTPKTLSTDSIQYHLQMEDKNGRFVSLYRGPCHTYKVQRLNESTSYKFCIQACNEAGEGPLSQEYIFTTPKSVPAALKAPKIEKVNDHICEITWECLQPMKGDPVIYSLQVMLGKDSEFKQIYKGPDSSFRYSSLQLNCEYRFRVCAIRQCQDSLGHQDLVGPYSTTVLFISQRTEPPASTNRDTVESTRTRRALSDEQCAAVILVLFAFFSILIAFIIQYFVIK
Chain of UniProt P02774 (P02774 whole entry, looked up): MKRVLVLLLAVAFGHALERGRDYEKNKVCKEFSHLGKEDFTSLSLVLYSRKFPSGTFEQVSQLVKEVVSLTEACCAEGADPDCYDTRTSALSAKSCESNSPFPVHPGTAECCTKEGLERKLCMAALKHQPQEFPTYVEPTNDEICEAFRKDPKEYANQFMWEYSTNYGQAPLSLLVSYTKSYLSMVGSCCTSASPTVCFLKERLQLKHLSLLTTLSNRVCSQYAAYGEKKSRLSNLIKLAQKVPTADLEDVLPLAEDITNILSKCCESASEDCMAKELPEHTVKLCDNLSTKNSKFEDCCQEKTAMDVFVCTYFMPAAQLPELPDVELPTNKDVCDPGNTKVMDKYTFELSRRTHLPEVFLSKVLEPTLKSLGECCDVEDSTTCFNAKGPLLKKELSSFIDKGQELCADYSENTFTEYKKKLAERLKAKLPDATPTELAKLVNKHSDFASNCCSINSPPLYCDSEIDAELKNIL
Chain of UniProt Q06547 (Q06547 whole entry, looked up): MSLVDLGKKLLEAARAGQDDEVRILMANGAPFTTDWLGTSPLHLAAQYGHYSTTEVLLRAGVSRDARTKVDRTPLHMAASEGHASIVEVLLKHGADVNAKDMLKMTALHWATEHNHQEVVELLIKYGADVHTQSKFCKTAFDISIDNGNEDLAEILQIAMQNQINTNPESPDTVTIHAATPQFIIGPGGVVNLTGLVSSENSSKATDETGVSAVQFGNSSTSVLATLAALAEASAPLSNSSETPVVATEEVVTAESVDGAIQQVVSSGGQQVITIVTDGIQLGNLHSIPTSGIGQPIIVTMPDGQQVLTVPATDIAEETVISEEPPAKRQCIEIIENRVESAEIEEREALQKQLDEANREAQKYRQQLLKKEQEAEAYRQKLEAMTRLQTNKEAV
Chain of UniProt Q13409 (Q13409 whole entry, looked up): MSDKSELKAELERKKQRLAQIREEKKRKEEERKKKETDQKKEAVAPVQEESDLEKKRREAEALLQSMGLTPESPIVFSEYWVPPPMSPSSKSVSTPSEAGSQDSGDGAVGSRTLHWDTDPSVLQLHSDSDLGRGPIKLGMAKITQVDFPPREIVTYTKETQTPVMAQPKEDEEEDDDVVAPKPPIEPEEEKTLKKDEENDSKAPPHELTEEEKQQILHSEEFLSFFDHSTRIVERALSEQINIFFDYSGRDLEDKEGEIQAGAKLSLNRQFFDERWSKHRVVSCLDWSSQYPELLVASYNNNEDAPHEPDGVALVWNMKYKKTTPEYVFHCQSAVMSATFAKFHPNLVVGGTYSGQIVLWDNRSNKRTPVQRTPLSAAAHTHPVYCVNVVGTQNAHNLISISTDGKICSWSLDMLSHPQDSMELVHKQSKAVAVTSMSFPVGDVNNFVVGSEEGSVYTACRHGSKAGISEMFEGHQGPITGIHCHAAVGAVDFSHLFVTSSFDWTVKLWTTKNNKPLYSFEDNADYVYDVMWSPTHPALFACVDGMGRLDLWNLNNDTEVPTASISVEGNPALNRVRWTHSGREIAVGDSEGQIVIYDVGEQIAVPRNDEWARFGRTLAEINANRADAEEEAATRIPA
Chain of UniProt Q9H4H8 (Q9H4H8 whole entry, looked up): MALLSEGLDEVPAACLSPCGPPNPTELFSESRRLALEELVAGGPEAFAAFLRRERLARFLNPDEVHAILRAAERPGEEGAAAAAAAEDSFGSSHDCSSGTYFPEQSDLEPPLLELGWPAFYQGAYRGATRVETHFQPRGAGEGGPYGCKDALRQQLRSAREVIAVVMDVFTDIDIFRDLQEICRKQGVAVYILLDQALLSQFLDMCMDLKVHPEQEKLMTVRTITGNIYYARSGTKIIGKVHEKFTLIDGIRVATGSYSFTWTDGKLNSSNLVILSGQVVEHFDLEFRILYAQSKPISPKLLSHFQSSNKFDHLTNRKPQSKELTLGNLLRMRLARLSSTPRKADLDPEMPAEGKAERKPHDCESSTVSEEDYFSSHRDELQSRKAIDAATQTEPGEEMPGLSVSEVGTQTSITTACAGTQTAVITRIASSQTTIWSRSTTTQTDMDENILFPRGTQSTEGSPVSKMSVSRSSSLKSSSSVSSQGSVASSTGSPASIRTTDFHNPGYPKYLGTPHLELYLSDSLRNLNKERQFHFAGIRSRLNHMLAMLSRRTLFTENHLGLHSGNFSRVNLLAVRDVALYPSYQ
Chain of UniProt P11171 (P11171 whole entry, looked up): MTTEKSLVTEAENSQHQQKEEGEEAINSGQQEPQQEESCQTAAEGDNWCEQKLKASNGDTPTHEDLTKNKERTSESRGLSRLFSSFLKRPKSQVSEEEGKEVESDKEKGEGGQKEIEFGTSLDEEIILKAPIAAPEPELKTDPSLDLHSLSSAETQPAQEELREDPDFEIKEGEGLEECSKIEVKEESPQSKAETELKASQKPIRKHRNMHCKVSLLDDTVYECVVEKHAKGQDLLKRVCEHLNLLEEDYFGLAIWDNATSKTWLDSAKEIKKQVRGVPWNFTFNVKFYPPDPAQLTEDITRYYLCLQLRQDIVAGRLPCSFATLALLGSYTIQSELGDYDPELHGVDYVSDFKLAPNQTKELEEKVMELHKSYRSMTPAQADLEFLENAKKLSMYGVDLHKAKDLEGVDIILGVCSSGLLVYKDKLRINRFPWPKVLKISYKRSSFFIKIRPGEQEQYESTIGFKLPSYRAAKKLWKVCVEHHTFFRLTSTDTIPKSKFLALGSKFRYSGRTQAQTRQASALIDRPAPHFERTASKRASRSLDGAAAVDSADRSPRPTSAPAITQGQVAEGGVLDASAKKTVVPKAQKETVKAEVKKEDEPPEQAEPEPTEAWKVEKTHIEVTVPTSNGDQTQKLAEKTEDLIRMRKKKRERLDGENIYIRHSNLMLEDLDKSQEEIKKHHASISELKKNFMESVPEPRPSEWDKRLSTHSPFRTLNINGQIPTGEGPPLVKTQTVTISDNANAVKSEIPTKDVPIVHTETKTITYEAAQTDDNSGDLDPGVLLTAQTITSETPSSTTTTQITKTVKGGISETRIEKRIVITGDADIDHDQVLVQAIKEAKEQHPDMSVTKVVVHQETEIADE
Chain of UniProt Q96PZ2 (Q96PZ2 whole entry, looked up): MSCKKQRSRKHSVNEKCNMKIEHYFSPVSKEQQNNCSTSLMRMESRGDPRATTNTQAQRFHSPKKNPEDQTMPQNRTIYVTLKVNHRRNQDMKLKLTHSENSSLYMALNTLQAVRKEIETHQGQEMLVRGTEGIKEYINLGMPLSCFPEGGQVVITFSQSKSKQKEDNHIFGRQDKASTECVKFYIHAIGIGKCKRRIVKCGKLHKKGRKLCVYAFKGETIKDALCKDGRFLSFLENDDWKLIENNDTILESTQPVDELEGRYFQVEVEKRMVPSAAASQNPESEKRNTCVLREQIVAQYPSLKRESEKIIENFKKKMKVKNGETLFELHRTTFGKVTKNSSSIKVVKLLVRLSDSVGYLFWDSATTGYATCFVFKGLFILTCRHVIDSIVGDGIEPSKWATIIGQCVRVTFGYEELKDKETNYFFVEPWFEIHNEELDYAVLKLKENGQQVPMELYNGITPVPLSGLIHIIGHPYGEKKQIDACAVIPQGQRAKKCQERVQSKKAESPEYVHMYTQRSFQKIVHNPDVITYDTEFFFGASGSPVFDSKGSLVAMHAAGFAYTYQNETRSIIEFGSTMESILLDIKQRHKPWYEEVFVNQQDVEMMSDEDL
Chain of UniProt P0C2W1 (P0C2W1 whole entry, looked up): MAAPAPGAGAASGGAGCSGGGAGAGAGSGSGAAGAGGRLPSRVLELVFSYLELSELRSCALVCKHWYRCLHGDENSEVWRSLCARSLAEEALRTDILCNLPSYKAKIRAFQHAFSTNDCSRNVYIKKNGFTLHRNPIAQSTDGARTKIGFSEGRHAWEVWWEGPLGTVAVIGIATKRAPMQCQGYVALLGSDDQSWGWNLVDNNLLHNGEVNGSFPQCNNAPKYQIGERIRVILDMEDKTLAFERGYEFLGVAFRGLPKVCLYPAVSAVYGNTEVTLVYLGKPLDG

Compound in one test: Cn1cc(-c2ccc3c(c2)CCN3C(=O)Cc2cccc(C(F)(F)F)c2)c2c(N)ncnc21
In words: log2 fold change, soluble protein after heating vs DMSO (PISA); higher = thermal stabilisation; K562 lysate, 10 uM; active = over 0.2 and 3.5 SD of the protein, either way, in both replicates (recomputed). A digest of the protocol: (§1)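 A 30 min treatment with 10 μM compound was applied to crude K562 extract at 1 mg/mL protein in PBS pH 7.4 with 1 mM MgCl2. Heating for 3 min spanned 48°C-58°C, after which aliquots were pooled, adjusted to 0.5% NP-40 at 4°C and spun at 21,000xg for 90 min. TMTpro 16plex LC-MS/MS of the supernatant, with channel sums equalised, gave values recorded as log-two fold change in thermal stability against solvent controls, from duplicates.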
For the target FAM111A (UniProt Q96PZ2), the log2 fold change was 0.015.

As to EID1 (UniProt Q9Y6B2), the log2 fold change was 0.32.

With FAM53B (UniProt Q14153), the log2 fold change was 0.14.

With FOXJ2 (UniProt Q9P0K8), the log2 fold change was 0.018.

Regarding FBRSL1, A0A3B3IRR3, the log2 fold change is -0.042.

Consider FOXL2 (UniProt P58012), for which the log2 fold change is -0.013.

ERG28 (UniProt Q9UKR5): the log2 fold change was 0.059.

Regarding FYN (UniProt P06241), the log2 fold change was 0.004.

With EIF2AK3 (UniProt Q9NZJ5), the log2 fold change was 0.269.

On to FLT4 (UniProt P35916), for which the log2 fold change is 0.013.

Consider DUSP22 isoform 2 (UniProt Q9NRW4), for which the log2 fold change is -0.001.

As for FAM83D (UniProt Q9H4H8), the log2 fold change is -0.033.

Turning to GC isoform 3 (UniProt P02774), the log2 fold change was -0.114.

For the target DTL (UniProt Q9NZJ0), the log2 fold change is 0.066.

For DYNC1I2 isoform 2 (UniProt Q13409), the log2 fold change is 0.046.

On to GDE1 (UniProt Q9NZC3), for which the log2 fold change was -0.012.

Turning to GABPB1 isoform 3 (UniProt Q06547), the log2 fold change was 0.034.

EPB41, A0A2R8Y783: the log2 fold change was -0.11.

Consider EWSR1 (UniProt H7BY36), for which the log2 fold change was -0.025.

Compound in another test: Cn1cc(CNCC2CCN(c3ncc(C(=O)NO)cn3)CC2)c2ccccc21 [quisinostat]
The description is as above. A digest of the protocol: as §1
Regarding FBXO45 (UniProt P0C2W1), the log2 fold change was -0.006.

Consider FNDC3A (UniProt Q9Y2H6), for which the log2 fold change is -0.247.

Turning to EPB41 isoform 4 (UniProt P11171), the log2 fold change is -0.077.

As to FAM111A (UniProt Q96PZ2), the log2 fold change is 0.18.

As to FAM53B (UniProt Q14153), the log2 fold change is -0.078.

FBRSL1, A0A3B3IRR3: the log2 fold change was 0.031.

FAM204A (UniProt Q9H8W3): the log2 fold change is -0.129.

With GART (UniProt C9JZG2), the log2 fold change was -0.373.

Regarding GAA (UniProt P10253), the log2 fold change is 0.024.

Regarding DYRK1A isoform 2 (UniProt Q13627), the log2 fold change is -0.095.

For FYN (UniProt P06241), the log2 fold change was 0.022.

FAM83D (UniProt Q9H4H8): the log2 fold change is -0.061.

Turning to GC isoform 3 (UniProt P02774), the log2 fold change was 0.175.

Regarding DTL (UniProt Q9NZJ0), the log2 fold change was -0.227 (active).

In the case of DYNC1I2 isoform 2 (UniProt Q13409), the log2 fold change was -0.009.

Turning to GDE1 (UniProt Q9NZC3), the log2 fold change was 0.085.

EXO5 (UniProt Q9H790): the log2 fold change was -0.082.

FAT1 (UniProt Q14517): the log2 fold change is 0.572 (active).

For GABPB1 isoform 3 (UniProt Q06547), the log2 fold change was -0.017.

As to EWSR1 (UniProt H7BY36), the log2 fold change was 0.112.

Turning to FAT2 (UniProt Q9NYQ8), the log2 fold change was -0.978 (active).

Compound in another test: Cn1cncc1[C@@](N)(c1ccc(Cl)cc1)c1ccc2c(c1)c(-c1cccc(Cl)c1)cc(=O)n2C [tipifarnib]
The test is described as above. A digest of the protocol:
as §1
As for EIF2B5, A0A3B3ITK8, the log2 fold change is 0.313.

For FBXO45 (UniProt P0C2W1), the log2 fold change is -0.011.

With FNDC3A (UniProt Q9Y2H6), the log2 fold change is -0.064.

Turning to EPB41 isoform 4 (UniProt P11171), the log2 fold change was 0.036.

Regarding EID1 (UniProt Q9Y6B2), the log2 fold change was 0.021.

Consider FAM53B (UniProt Q14153), for which the log2 fold change was -0.013.

As to FOXJ2 (UniProt Q9P0K8), the log2 fold change was -0.293.

In the case of FBRSL1, A0A3B3IRR3, the log2 fold change is -0.073.

As to EIF3I (UniProt Q5TFK1), the log2 fold change was -0.511.

Regarding GART (UniProt C9JZG2), the log2 fold change is -0.101.

As to GAA (UniProt P10253), the log2 fold change was -0.336.

EIF2AK3 (UniProt Q9NZJ5): the log2 fold change is -0.088.

With DUSP22 isoform 2 (UniProt Q9NRW4), the log2 fold change is 0.038.

For FAM83D (UniProt Q9H4H8), the log2 fold change was -0.02.

In the case of DTL (UniProt Q9NZJ0), the log2 fold change was 0.036.

As to EPN2 (UniProt I3L356), the log2 fold change was 0.238.

Take FAT2 (UniProt Q9NYQ8): the log2 fold change was -0.028.

Turning to GCA (UniProt P28676), the log2 fold change is -0.141.

Compound in a further test: NC(=O)Nc1cc(-c2cccc(F)c2)sc1C(=O)N[C@H]1CCCNC1
The description is as above. A digest of the protocol: as §1
As for FBXO45 (UniProt P0C2W1), the log2 fold change is 0.008.

As to FNDC3A (UniProt Q9Y2H6), the log2 fold change was 0.059.

EPB41 isoform 4 (UniProt P11171): the log2 fold change is 0.053.

As to FAM111A (UniProt Q96PZ2), the log2 fold change is 0.039.

In the case of FAM53B (UniProt Q14153), the log2 fold change was 0.093.

In the case of FBRSL1, A0A3B3IRR3, the log2 fold change was 0.029.

With FAM204A (UniProt Q9H8W3), the log2 fold change was 0.069.

Turning to GART (UniProt C9JZG2), the log2 fold change is -0.02.

Turning to GAA (UniProt P10253), the log2 fold change is 0.007.

For DYRK1A isoform 2 (UniProt Q13627), the log2 fold change was 0.139.

Turning to FYN (UniProt P06241), the log2 fold change was -0.029.

As to FAM83D (UniProt Q9H4H8), the log2 fold change was -0.019.

On to GC isoform 3 (UniProt P02774), for which the log2 fold change is -0.076.

DTL (UniProt Q9NZJ0): the log2 fold change is 0.025.

Turning to DYNC1I2 isoform 2 (UniProt Q13409), the log2 fold change is 0.024.

As for GDE1 (UniProt Q9NZC3), the log2 fold change was 0.029.

Turning to EXO5 (UniProt Q9H790), the log2 fold change was -0.071.

FAT1 (UniProt Q14517): the log2 fold change was -0.105.

For the target GABPB1 isoform 3 (UniProt Q06547), the log2 fold change is -0.012.

For the target EWSR1 (UniProt H7BY36), the log2 fold change is 0.118.

As to FAT2 (UniProt Q9NYQ8), the log2 fold change is 0.36.
